# Screening results (PubChem)
# ASM inhibitor: human S-ASM enzyme inhibition; Potency, µM (titrated, usually from 57.5 µM), for the others: at the highest dose activity change, negative = inhibition, usual class: inhibitors; AID 504937; placental ASM, HMU-PC fluorogenic substrate, 60 min; P17405; 0.006% of 340,000 active; also: potency is read from the fitted curve at half-maximal effect
# Target sequence (P17405 47-631 limits assumed): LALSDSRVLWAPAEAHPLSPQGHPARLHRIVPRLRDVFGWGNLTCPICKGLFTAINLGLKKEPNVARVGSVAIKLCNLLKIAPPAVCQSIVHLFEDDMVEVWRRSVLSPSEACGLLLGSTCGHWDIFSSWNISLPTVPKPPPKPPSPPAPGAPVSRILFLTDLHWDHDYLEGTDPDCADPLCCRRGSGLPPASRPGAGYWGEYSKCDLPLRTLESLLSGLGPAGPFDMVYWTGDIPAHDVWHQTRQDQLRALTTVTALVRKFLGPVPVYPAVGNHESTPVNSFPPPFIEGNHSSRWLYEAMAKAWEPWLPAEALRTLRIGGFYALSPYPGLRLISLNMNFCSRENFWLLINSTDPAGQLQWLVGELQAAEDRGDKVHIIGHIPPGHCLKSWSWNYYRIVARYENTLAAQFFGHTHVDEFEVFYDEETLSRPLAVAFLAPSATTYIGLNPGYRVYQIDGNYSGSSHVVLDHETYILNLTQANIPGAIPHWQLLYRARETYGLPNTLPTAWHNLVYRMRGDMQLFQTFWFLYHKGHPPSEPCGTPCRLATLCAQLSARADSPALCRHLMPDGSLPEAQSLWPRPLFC
#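 Steps: dispense placental human ASM, pin compound, wait 10 min at room temperature, add HMU-PC0 substrate at 9 uM final, incubate 60 min at 37 °C, add stop solution raising pH to 10, read fluorescence.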
# IL1B secr inh: inflammasome signaling inhibition, IL-1 beta readout; AID 743279; activity change, % at 57.5 µM; THP-1 LPS/ATP IL-1B secretion, AlphaLISA, 16 h; hits give low values; 4.7% of 360,000 active; in the data active = activity change below about -50%; inconclusive = mostly about -30% to -49%; also: % is scaled to controls: 0 for no effect and ±100 for the full control effect
#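 Secreted IL-1B measured by AlphaLISA bead assay after 16 h compound exposure of THP-1 cells; compounds (final up to 57.5 uM) added 1 h before LPS (250 ng/mL) and ATP (1.25 mM) stimulation; lower signal means less secretion.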
# TGFb inhibitor: blocks TGF-b signaling | HepG2 CAGA-GFP TGF-b/SMAD3 reporter, GFP fluorescence, 18 h; TGF-beta stimulated, 500 pg/mL final | Potency, µM (series often up to 46.1 µM), inactives show at the top dose activity, negative = inhibition, hits mostly inhibitors | 1.2% of 410,000 active; also: potency is read from the fitted curve at half-maximal effect; % is scaled to controls: 0 for no effect and ±100 for the full control effect; nearly all actives have a fitted effect of over 65% in size
#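 HEPG2 CAGA-GFP reporter cells (1000/well, DMEM with 1% FBS) received compounds, then recombinant TGF-beta at 500 pg/mL final for 18 hours at 37 degrees C. Per-cell GFP summed per well was normalised to unstimulated and stimulated DMSO controls before curve fitting.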
# HepG2 viability: HepG2 cytotoxicity, counter-screen for TGF-b inhibitors; 0.76% of 410,000 active; HepG2 CAGA-GFP viability, ATP luminescence, 18 h; Potency, µM (series often up to 46.1 µM), inactives show at the top dose activity change, negative = cytotoxicity, hits mostly cytotoxic; also: potency is read from the fitted curve at half-maximal effect
#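 HepG2 CAGA-GFP cells (1000/well, DMEM with 1% FBS) received compound, then TGF-beta at 500 pg/mL final, and were incubated 18 hours at 37 degrees C. Viability was read by CellTiter-Glo luminescence. Media-only wells were set as complete cell-killing and DMSO as no toxicity.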
# DT40 TDP1 no CPT: qHTS for Inhibitors of human tyrosyl-DNA phosphodiesterase 1 (TDP1): qHTS in cells in absence of CPT; DT40 Tdp1-/- hTDP1 cells, no CPT, ATP luminescence, 48 h; 15% of 420,000 active; Potency, µM (series often up to 46.2 µM), for the others: at the top dose activity change, negative = growth inhibition, actives largely listed as inhibitors; also: potency is read from the fitted curve at half-maximal effect; % is scaled to controls: 0 for no effect and ±100 for the full control effect; nearly all actives have a fitted effect of over 55% in size
#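 Seeded 400 DT40-hTDP1 cells/well (vehicle DMSO, no 20 nM CPT); pinned compounds; ≥48 hr at 37 °C; CellTiter-Glo luminescence as viability measure.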
# DT40 TDP1 CPT: DT40-hTDP1 cell growth loss with CPT. chicken DT40 Tdp1-/-;hTDP1 cells + 20 nM CPT, ATP luminescence, 48 h. Potency, µM (doses to about 46.2 µM), inactives show at the highest dose activity change, negative = growth inhibition, most hits filed as inhibitors. 12% of 420,000 active; also: potency is read from the fitted curve at half-maximal effect; % is scaled to controls: 0 for no effect and ±100 for the full control effect; nearly all actives have a fitted effect of over 55% in size
#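 Chicken DT40 Tdp1-/- cells complemented with human TDP1, 400 cells/well, exposed to compounds plus 20 nM camptothecin for at least 48 h at 37 C; viability read as ATP content by CellTiter-Glo luminescence.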
# Active calls of the source: *; ? = inconclusive; nt = not tested or not shown. Shown are actives, neighbours in structure and some others; about 19% of the full set was active somewhere. Unless noted, calls follow the shape of the dose curve; as a rule, active = well fitted curve in the direction sought with a large enough effect; inconclusive = small, poorly fitted or top-dose-only effect, or another doubt; inactive = no such curve, though single readings can be large; an effect the other way counts as inactive or inconclusive.
SMILES,ASM inhibitor,IL1B secr inh,TGFb inhibitor,HepG2 viability,DT40 TDP1 no CPT,DT40 TDP1 CPT
COc1cccc(CNC(=O)Cn2c(SCC(=O)Nc3ccc(C)c(C)c3)nc3ccccc32)c1,nt,nt,?,-78%,?,?
CCOc1ccc(OCC)c(NC(=O)CN2CCN(CC(=O)NC(C)C)CC2)c1,8%,1,2%,-25%,?,15µM*
COc1ccc(S(=O)(=O)N(CC(=O)Nc2ccc(S(=O)(=O)N3CCOCC3)cc2)c2ccccc2)cc1,-1%,19,-16%,-28%,0.16µM*,-68%
CN(C)c1ccc(NC(=O)c2cn(-c3ccccc3)nc2-c2cccs2)cc1,-6%,?,2%,-14%,?,3%
CC(C)C1N(c2ccccc2)C(N)=C(C#N)C1(C#N)C#N (stereo unspecified),0%,-14,-1%,-13%,23µM*,?
O=C(CSc1nnc(-c2ccco2)o1)c1ccc(O)cc1O,-3%,23,8%,-2%,?,?
COc1cc(O)ccc1-c1nc2cc(C)ccn2c1Nc1ccccc1C,nt,nt,?,-33%,26µM*,13µM*
O=c1c2ccccc2nc(/C=C/c2cccc(Br)c2)n1CCCO,-15%,-85*,0%,-12%,13µM*,?
Cc1ccc(-c2cc(C(=O)OCC(=O)Nc3ncc(C(F)(F)F)cc3Cl)c3ccccc3n2)cc1,101%,28,12%,4%,?,15µM*
CCN(CC)C(=O)[C@H]1CC(CC(=O)NC/C=C(\C)CCC=C(C)C)C(=O)N2CCc3c([nH]c4ccc(OC)cc34)[C@]12C (stereo partly specified),-17%,-78*,11µM*,-95%,?,?
COc1ccc(CNC(=O)c2sc(=O)n(Cc3ccc(-c4ccccc4)cc3)c2C)cc1OC,nt,-13,-29%,1%,12µM*,12µM*
COc1ccccc1C1CC(c2ccc(F)cc2)Nc2ncnn21 (stereo unspecified),5%,6,?,0%,21µM*,7.3µM*
COc1ccc2[nH]cc(CCNc3cc(-c4ccccc4C)ncn3)c2c1,nt,nt,nt,nt,16µM*,9.2µM*
CC1(C)CC(=O)C2=C(C1)Nc1ccccc1NC2c1cccnc1 (stereo unspecified),1%,-13,6%,1%,-6%,1%
COc1cc(SC#N)ccc1N=Cc1c(C)[nH]n(-c2ccc(C)cc2C)c1=O,23%,-97*,4%,-26%,15µM*,21µM*
Cc1ccc(N2CCN(CC(O)COc3cccc4ccccc34)CC2)cc1 (stereo unspecified),-1%,-21,?,-39%,?,?
NC(=O)SCC(=O)Nc1cccc(Cl)c1,0%,-62*,0%,-81%,?,?
C[C@H]1CN(c2ccccc2)C(=O)[C@@H]1CC(=O)Nc1ccccc1,nt,-19,-14%,-33%,-27%,7%
COc1cc(NC(=O)CCc2c(C)nc3c4c(C)cc(C)nc4nn3c2C)cc(OC)c1,nt,nt,4%,-4%,?,?
Cc1ccn2c(NC(=O)c3ccco3)c(-c3ccccc3)nc2c1,2%,-5,-18%,-1%,-16%,-9%
Cc1ccc(C)c(Cn2c(=O)n(Cc3ccc(C(=O)NC4CCN(Cc5ccccc5)CC4)cc3)c(=O)c3ccccc32)c1,nt,nt,-5%,-16%,-18%,-10%
COc1ccc(NC(=O)Cn2c(=O)n(Cc3nc(-c4ccccc4)no3)c(=O)c3ccccc32)cc1Cl,nt,nt,?,-1%,?,-20%
